Data on eight molecules can be found in PubChem BioAssay.

Assay [1] relates to TRPC4 beta (transient receptor potential cation channel C4), mouse. Kind of assay: TRPC4 cation channel opening, retest – cell-based, Fluo4 calcium, HEK293 TRPC4beta/mu-opioid, duplicates, 10 µM, confirmation (AID 2426;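 active means fluorescence ratio normalized to control raised more than 50% in primary screen plus both repeat runs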;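 further: percent rise of integrated ratio over buffer wells lacking compound which define 0%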). The settings on record: Fluo4 calcium fluorescence, at 10 µM; stronger effect = higher value.
For assay [2], the system named is transient receptor potential cation channel C4 beta (TRPC4), mouse. Kind of assay: TRPC4 cation channel opening, second retest – cell-based, second round, Fluo4, HEK293 TRPC4beta/mu-opioid, 1 µM, confirmation (AID 2461;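 active means primary screen active and over 50% activation in each of two duplicate runs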;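 on activation: 0% = wells without test compound as baseline of integrated fluorescence ratio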). As to conditions: Fluo4 calcium fluorescence, at 1 µM; stronger effect = higher value.
Assay [3] has as its system TRPC4 (transient receptor potential cation channel C4 beta), mouse. Kind of assay: potentiation of DAMGO EC20 TRPC4 response – cell-based, second round, Fluo-4, HEK293 TRPC4beta/mu-opioid, 1 µM, confirmation (AID 2554;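 active means primary screen hit whose fluorescence ratio, in both repeats, exceeds the weak agonist control mean by 3 SD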). The settings on record: DAMGO EC20, Fluo-4 calcium flux, at 1 µM; stronger effect = higher value. Background: Calcium flux is commonly read through the fluorescence of an indicator in the cells.

The subject of assay [4] is TRPC4 beta (transient receptor potential cation channel C4), mouse. Kind of assay: potentiation of DAMGO EC20 TRPC4 response – cell-based, Fluo-4, HEK293 TRPC4beta/mu-opioid, confirmation (AID 2555;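 active means primary screen hit whose calcium fluorescence ratio, in both repeats, exceeds the weak agonist control mean by 3 SD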). As to conditions: DAMGO EC20, Fluo-4 calcium flux, at 10 µM; stronger effect = higher value.
The target in assay [5] is Short transient receptor potential channel 4 (Mus musculus) (UniProt Q9QUQ5). Kind of assay: blockers of DAMGO-evoked TRPC4 calcium flux – cell-based, Fluo4, HEK293 TRPC4beta/mu-opioid, confirmation (AID 2636;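 active means calcium signal cut by more than 3 SD below the full-agonist control yet still positive, in both repeats and the earlier primary screen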). The settings on record: at 10 µM; stronger effect = higher value.
For assay [6] the target is unchanged. Nature of the assay: blockers of DAMGO-evoked TRPC4 calcium flux – cell-based, second round, Fluo4, HEK293 TRPC4beta/mu-opioid, 1 µM, confirmation (AID 2637;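 active means calcium signal ratio cut to more than 3 SD under the fully stimulated control mean yet still positive, in both repeats and the primary screen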). The settings on record: at 1 µM; stronger effect = higher value.
The target is the same in assay [7]. Nature of the assay: potentiation of DAMGO-evoked TRPC4 calcium signal – cell-based, HEK293 TRPC4/mu-opioid, Fluo-4 calcium, EC20 DAMGO, dose response (AID 434941).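 Further: calcium entry triggered by an EC20 dose of DAMGO at the co-expressed mu-opioid receptor.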
For assay [8] the target is unchanged. Nature of the assay: block of DAMGO-driven TRPC4 calcium entry – cell-based, HEK293 TRPC4/mu-opioid, Fluo-4 calcium, dose response (AID 434942;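 active means primary screen inhibitor hit that blocks the TRPC4 channel at some tested dose, yielding a dose curve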).
Assay [9] deals with Short transient receptor potential channel 6 (Mus musculus) (UniProt Q61143). Kind of assay: TRPC6 blockade by TRPC4 inhibitor hits – cell-based, HEK293, membrane potential dye, duplicate, selectivity assay for TRPC4 inhibitor project, confirmation (AID 434948;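 active means active in primary screen and both duplicates, each dropping signal beyond three positive-control SD with fluorescence still positive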). The settings on record: HEK293 TRPC6, membrane potential dye fluorescence, at 10 µM; inhibition: stronger effect = higher value, stimulated with maximal-effect acetylcholine unless noted; outcome: stimulated with maximal-effect acetylcholine unless noted.

Assay [10] shares this target. Nature of the assay: TRPC6 opening by TRPC4 activator hits – cell-based, HEK293, membrane potential dye, duplicate, selectivity assay for TRPC4 activator project, confirmation (AID 434950;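 active means membrane potential signal rise above negative control mean plus 3 SD in both duplicates, also active in the earlier TRPC4 screen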;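 on activation: 0% = buffer only wells and 100% = acetylcholine maximal-effect wells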). The settings on record: HEK293 TRPC6, membrane potential fluorescence, at 10 µM; activation: stronger effect = higher value; outcome: activation.
The target is the same in assay [11]. Kind of assay: positive modulators of mouse TRPC6 channel – HEK293 cells, membrane potential dye, duplicate, selectivity assay for TRPC4 potentiator project, confirmation (AID 434952;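 active means compound raising the membrane signal above positive-control mean plus 3 SD in both repeats, and a primary screen hit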). The settings on record: HEK293 TRPC6, membrane potential dye fluorescence, at 10 µM; maximal acetylcholine added after compound unless noted.
The target of assay [12] is Short transient receptor potential channel 4 (Mus musculus) (UniProt Q9QUQ5). Nature of the assay: calcium flux activators in TRPC4/5HT1a cells, counter-screen for TRPC4 activator project, cell-based, second counter screen, HEK293 TRPC4/5HT1a, Fluo-4 (AID 434977;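 active means calcium signal rise above buffer-control mean plus 5 SD in both duplicates, and also a hit in the primary screen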;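 on activation: plate controls were assay buffer for no effect and maximal serotonin response for full effect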). The settings on record: Fluo-4 calcium flux, at 10 µM; stronger effect = higher value.
Assay [13] is described as follows: serotonin-gated TRPC4 signal block – cell-based, second counter screen, HEK293 TRPC4/5HT1a, Fluo-4, counter-screen for TRPC4 inhibitor project, confirmation (AID 434978;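 active means primary screen active whose calcium signal fell more than 3 SD beyond the full-serotonin control mean in both duplicate plates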;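 further: serotonin given first at submaximal then at maximal dose after compound preincubation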). As to conditions: Fluo-4 calcium flux, at 10 µM; inhibition: stronger effect = higher value, serotonin added to trigger calcium flux unless noted; outcome: serotonin added to trigger calcium flux unless noted.

In assay [14] the test system is TRPC4 (mouse), co-expressed with 5HT1a in HEK293. Nature of the assay: enhancement of serotonin-evoked TRPC4 response – cell-based, second counter screen, HEK293 TRPC4/5HT1a, Fluo-4, counter-screen for TRPC4 potentiator project, confirmation (AID 434979;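 active means signal rise over 3 SD above mean of control wells given weak agonist, in both repeats and first screen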). The settings on record: Fluo-4 calcium flux, at 10 µM; outcome: serotonin added at its EC20 dose unless noted; potentiation: stronger effect = higher value, serotonin added at its EC20 dose unless noted. (In general: A counterscreen serves to expose hits that act by an unwanted route or on another target.)

Assay [15] in a line: nonspecific calcium rise without TRPC4 – cell-based, HEK293 mu-opioid receptor line, counter-screen for TRPC4 activator project, confirmation (AID 449723;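 active means hit in primary screen, with calcium signal over 5 SD above buffer well mean in both duplicates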;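 further: counter screen cells carry the mu-opioid receptor alone and lack TRPC4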). As to conditions: HEK293 mu-opioid cells, Fluo-4 calcium fluorescence, at 10 µM; stronger effect = higher value.
A short description of assay [16]: nonspecific potentiation of DAMGO calcium response – cell-based, HEK293 mu-opioid receptor line, counter-screen for TRPC4 allosteric potentiator project, confirmation (AID 449724;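 active means calcium signal rise more than 3 SD above the low-dose agonist control mean, in both duplicate plates and the primary screen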;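 further: HEK293 cells carrying mu-opioid receptor only with no TRPC4 channel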). The settings on record: HEK293 mu-opioid receptor cells, Fluo-4 calcium flux, at 10 µM; compound added before EC20 DAMGO stimulus unless noted.

Structures are written as SMILES. For some assays here: Potency and affinity values are given separately. The source made the active and inactive calls.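 How the source made its calls, unless noted: active means earlier screen potentiator hit that boosts the TRPC4 ion channel at some dose, with a dose response; inactive means no potentiation, no dose response, or not a prior hit.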

Sequence of Short transient receptor potential channel 6 (Mus musculus) (Q61143 whole entry, looked up): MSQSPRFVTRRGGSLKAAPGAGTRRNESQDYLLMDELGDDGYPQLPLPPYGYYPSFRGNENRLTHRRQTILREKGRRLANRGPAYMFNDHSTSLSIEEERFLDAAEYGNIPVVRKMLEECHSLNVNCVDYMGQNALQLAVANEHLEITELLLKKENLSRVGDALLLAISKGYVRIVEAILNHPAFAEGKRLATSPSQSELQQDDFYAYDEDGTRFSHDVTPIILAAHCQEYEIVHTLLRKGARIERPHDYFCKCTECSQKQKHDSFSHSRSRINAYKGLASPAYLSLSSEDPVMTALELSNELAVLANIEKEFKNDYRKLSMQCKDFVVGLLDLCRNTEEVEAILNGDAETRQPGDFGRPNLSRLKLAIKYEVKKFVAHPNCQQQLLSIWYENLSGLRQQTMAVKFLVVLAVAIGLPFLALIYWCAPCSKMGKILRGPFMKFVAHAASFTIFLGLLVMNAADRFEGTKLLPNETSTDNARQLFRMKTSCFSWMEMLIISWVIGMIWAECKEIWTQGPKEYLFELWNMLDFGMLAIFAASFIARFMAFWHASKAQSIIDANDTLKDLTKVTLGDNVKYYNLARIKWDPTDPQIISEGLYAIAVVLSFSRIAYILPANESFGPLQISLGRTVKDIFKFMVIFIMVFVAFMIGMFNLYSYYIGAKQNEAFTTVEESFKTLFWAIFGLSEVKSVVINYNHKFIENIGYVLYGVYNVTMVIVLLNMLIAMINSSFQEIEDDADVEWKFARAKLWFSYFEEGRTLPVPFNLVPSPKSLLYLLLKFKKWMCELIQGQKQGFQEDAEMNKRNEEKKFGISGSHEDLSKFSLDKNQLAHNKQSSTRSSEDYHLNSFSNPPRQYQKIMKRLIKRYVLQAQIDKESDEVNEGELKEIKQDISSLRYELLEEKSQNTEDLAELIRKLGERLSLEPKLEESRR
Sequence of Short transient receptor potential channel 4 (Mus musculus) (Q9QUQ5 whole entry, looked up): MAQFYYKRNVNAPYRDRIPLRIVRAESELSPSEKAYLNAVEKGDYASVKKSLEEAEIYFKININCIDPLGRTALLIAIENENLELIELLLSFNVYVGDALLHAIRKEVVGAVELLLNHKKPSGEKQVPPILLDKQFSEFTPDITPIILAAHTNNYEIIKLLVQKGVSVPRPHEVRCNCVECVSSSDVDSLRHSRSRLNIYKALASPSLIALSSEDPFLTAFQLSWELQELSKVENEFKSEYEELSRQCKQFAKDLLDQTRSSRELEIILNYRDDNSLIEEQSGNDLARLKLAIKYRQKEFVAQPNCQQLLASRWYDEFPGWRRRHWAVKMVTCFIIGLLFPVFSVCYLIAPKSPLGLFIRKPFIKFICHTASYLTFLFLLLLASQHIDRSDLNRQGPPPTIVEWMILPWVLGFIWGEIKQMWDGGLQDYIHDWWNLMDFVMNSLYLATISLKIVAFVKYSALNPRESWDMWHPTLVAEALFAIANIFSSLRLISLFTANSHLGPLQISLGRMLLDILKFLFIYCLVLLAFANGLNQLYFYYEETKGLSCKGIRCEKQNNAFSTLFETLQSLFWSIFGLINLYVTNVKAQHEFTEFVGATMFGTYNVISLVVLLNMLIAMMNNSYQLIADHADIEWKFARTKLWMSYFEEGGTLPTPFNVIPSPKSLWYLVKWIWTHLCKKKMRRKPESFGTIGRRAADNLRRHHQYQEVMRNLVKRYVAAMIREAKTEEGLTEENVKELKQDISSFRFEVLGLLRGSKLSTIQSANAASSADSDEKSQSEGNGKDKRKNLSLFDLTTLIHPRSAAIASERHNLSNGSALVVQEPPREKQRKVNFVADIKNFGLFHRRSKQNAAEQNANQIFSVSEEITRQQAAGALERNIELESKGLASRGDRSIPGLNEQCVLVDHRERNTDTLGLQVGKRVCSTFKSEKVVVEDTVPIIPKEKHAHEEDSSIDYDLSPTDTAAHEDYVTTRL

Consider `Cc1nc2ccccn2c1P(=S)(N1CCCCC1)N1CCCCC1`, for which the activation in assay [1] was 88% (active); in assay [10] it was 88% (active); in assay [12] it was 87.7% (active); in [15], 74.7% (active). Further, the result in [2], in assay [3], in assay [4], in assay [5], in [6] and in assay [7] was inactive. Further, the outcome in assay [8], in assay [9], in assay [11], in assay [13], in [14] and in [16] was inactive.
`CC[C@@H](CO)NC(=O)[C@@H]1C=C2c3cccc4c3c(cn4C)C[C@H]2N(C)C1`: the activation in assay [1] is 107% (active); in [2] it was 57% (active); in assay [12], 147% (active). In addition, the outcome in assay [3], in assay [4], in assay [5], in assay [6], in [7] and in [8] was inactive. In addition, the call in [10] and in assay [15] was inactive. The outcome in assay [9], in assay [11], in assay [13], in [14] and in [16] was “inactive [setting not given]” in each case.
As for `O=C1OC(c2ccc([N+](=O)[O-])cc2)=N/C1=C/N1CC2CC(C1)c1cccc(=O)n1C2` (stereo not drawn), the activation in assay [1] was 158% (active); in assay [10], 254% (active); in assay [12], 64.7% (active); in assay [15], 55.4% (active). For the same molecule, the result in assay [2], in assay [3], in assay [4], in [5], in assay [6] and in assay [7] was inactive. The result in [8], in assay [9], in [11], in [13], in assay [14] and in assay [16] was inactive.
As for `CN(C)C(CNC(=O)Cc1c(Cl)cccc1Cl)c1ccccc1` (stereo not drawn), the activation is 148% (active) in assay [1], 86% (active) in assay [2] and 57.5% (active) in assay [10]. Further, the outcome in assay [3], in assay [4], in assay [5], in [6], in assay [7] and in [8] was inactive. Also, the call in assay [9], in [11], in [12], in assay [13], in assay [14] and in assay [15] was inactive. Moreover, the result in assay [16] was inactive.
For the molecule `CCN(CC)c1ccc(/C=C/[N+](=O)[O-])cc1`, the activation is 96% (active) in assay [1], 906% (active) in [10], 67.9% (active) in assay [12] and 113% (active) in assay [15]. Also, the outcome in [2], in [3], in [4], in [5], in [6] and in [7] was inactive. In addition, the outcome in [8], in assay [9], in assay [11], in [13], in assay [14] and in [16] was inactive.
For the molecule `COc1ccc(C(=O)C2CCCN(C3CSCCSC3)C2)cc1OC` (stereo not drawn), the activation is 166% (active) in assay [1], 86% (active) in assay [2], 33.5% (active) in assay [10] and 87.7% (active) in assay [12]. Further, the result in assay [3], in assay [4], in assay [5], in assay [6], in assay [7] and in [8] was inactive. For the same molecule, the result in assay [9], in assay [11], in assay [13], in [14], in [15] and in assay [16] was inactive.
In the case of `COc1cc(C)c(CNCCc2c[nH]c3ccccc23)cc1C`, the activation was 165% (active) in assay [1], 54.5% (active) in assay [10], 74.2% (active) in assay [12] and 12.8% (active) in assay [15]. The outcome in [2], in [3], in [4], in assay [5], in assay [6] and in assay [7] was inactive. Also, the result in assay [8], in assay [9], in assay [11], in assay [13], in [14] and in assay [16] was inactive.
As to `COc1ccc2c(c1O)[C@]13CCN(C)[C@H](C2)[C@@H]1CCC(=O)C3`, the activation in assay [1] was 82% (active); in [2], 99% (active); in [10] it was 29.5% (active). In addition, the result in [3], in assay [4], in assay [5], in assay [6], in assay [7] and in [8] was inactive. The outcome in [12] and in assay [15] was inactive. For the same molecule, the outcome in assay [9], in [11], in [13], in assay [14] and in [16] was “inactive [setting not given]” in each case.
